Assay results as given in PubChem BioAssay AID540267 (National Center for Advancing Translational Sciences (NCATS), 2011).
About 530 (0.16%) of roughly 340,000 compounds were called active. About 2% were inconclusive and are not listed. The sample as a whole holds a higher share of actives than the screen did. A number with no mark means an inactive call. Rule as the data show it: active = activity change below about -80%; inconclusive = between about -30% and that limit; inactive = weaker than that.

Assay: Small Molecules that selectively kill Giardia lamblia: qHTS;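 also: parasites exposed to compound for two days anaerobically before the ATP read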
Conditions: Giardia lamblia trophozoite viability; at 7.66 µM; hits give low values
Summary of the method: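 Compounds were tested on trophozoites seeded at 100 cells/well and held 48 hrs at 37 deg C anaerobically. An ATP-based luminescent kit measured the remaining live cells.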
% is scaled to controls: 0 for no effect and ±100 for the full control effect.

Row | Structure (SMILES) | activity change
1 | COC(=O)c1ccc(OCC(O)CN(CCO)CC(O)Cn2ccc3ccccc32)cc1 (stereo unspecified) | 8.7%
2 | O=C(COc1ccccc1[N+](=O)[O-])N/N=C/c1ccc[nH]1 | 5.97%
3 | CCOc1cc2[nH]c(=O)n(CCC(=O)NCc3ccc(OC)cc3)c(=O)c2cc1OCC | -9.64%
4 | O=[N+]([O-])c1ccc(S(=O)(=O)N2CCN(c3nc(-c4ccccc4)nc4ccccc34)CC2)cc1 | -1.14%
5 | CCOC(=O)c1cc(OC(=O)c2ccccc2Cl)n(-c2ccccc2)n1 | 20.6%
6 | NC(=O)c1ncn([C@@H]2O[C@H](CN=C3NS(=O)(=O)c4ccccc43)[C@@H](O)[C@H]2O)n1 | -14.2%
7 | COc1ccc(CN2CCC(=O)c3ccccc3S2(=O)=O)cc1 | -21.5%
8 | CC(=O)c1c(C)n([O-])c2ccccc2[n+]1=O | -80.7% (active)
9 | COc1ccc(S(=O)(=O)N2CCN(c3ccc(F)cc3)CC2)cc1-c1noc(C)n1 | 5.27%
10 | CN(CCO)c1ccc(/C=N/Nc2nncc3ccccc23)cc1 | -87.9% (active)
11 | CCOCCCNC(=O)C(NC(=O)CNC(=O)c1ccccc1)c1ccc(OC)cc1 (stereo unspecified) | -20.4%
12 | C[C@H](CO)N1C[C@H](C)[C@H](CN(C)C(=O)Nc2ccc(C(F)(F)F)cc2)Oc2c(NC(=O)c3ccncc3)cccc2C1=O | -89.7% (active)
13 | O=C(Nc1cccc(O)c1)c1ccc(C(=O)c2ccccc2)o1 | -8.06%
14 | CC(C)Cc1nnc(NC(=O)CCc2ccccc2)s1 | -6.99%
15 | COC(=O)N/N=C/c1ccc(-c2ccc(Cl)c(Cl)c2)o1 | -7.13%
16 | COc1ccc(CN2CCc3nc(Nc4ccccc4)ncc3C2)c(OC)c1OC | -13.9%
17 | CC(C)C(C)NC(=O)COc1nc2ccccc2nc1N(C)C1CCCCC1 (stereo unspecified) | 0.279%
18 | O=C(c1cccc(F)c1)N1CCN(c2ccc([N+](=O)[O-])c(N3CCCCC3)c2)CC1 | 5.61%
19 | COc1ccc(C2Nc3ccc(NC(=O)COC(C)=O)cc3C(=O)N2Cc2ccccc2)cc1COc1ccc(NC(C)=O)cc1 (stereo unspecified) | 26.7%
20 | COc1ccc(C2CC(O)(c3ccccc3)Oc3cc(C)cc(C)c32)cc1 (stereo unspecified) | -2.28%
21 | Cc1nc(-c2ccccc2)cn2c1nc1ccccc12 | 7.53%
22 | CN(CC(=O)Nc1ccc(OC(F)(F)F)cc1)C(=O)C1CCC1 | 29.9%
23 | c1ccc2cc3c(NCCN4CCOCC4)ccnc3cc2c1 | -97.2% (active)
24 | Cn1c(SCC(=O)Nc2ccc(Br)cc2F)nnc1-c1ccco1 | -12.3%
25 | COC(=O)C1=C(C(=O)c2ccc(C)cc2)C(c2ccccc2)n2nnnc2N1 (stereo unspecified) | 2.03%
26 | CCN(CC)S(=O)(=O)c1cc(C(=O)Nc2cc(S(=O)(=O)N3CCOCC3)ccc2N2CCCC2)ccc1F | -19.1%
